We go through one compound from ChEMBL document CHEMBL1961873, “Compounds: GSK PKIS; Assays: Nanosyn kinase panel” (2012).

In assay [1] the target is Sphingosine kinase 1 (Homo sapiens) (UniProt Q9NYA1). The following applies: at 1 µM.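 Further: mean SPHK1 inhibition value reported from the GSK PKIS kinase panel screen.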
Assay [2] addresses T1, Sphingosine kinase 2 (Homo sapiens) (UniProt Q9NRA0).
T1 sequence (whole entry): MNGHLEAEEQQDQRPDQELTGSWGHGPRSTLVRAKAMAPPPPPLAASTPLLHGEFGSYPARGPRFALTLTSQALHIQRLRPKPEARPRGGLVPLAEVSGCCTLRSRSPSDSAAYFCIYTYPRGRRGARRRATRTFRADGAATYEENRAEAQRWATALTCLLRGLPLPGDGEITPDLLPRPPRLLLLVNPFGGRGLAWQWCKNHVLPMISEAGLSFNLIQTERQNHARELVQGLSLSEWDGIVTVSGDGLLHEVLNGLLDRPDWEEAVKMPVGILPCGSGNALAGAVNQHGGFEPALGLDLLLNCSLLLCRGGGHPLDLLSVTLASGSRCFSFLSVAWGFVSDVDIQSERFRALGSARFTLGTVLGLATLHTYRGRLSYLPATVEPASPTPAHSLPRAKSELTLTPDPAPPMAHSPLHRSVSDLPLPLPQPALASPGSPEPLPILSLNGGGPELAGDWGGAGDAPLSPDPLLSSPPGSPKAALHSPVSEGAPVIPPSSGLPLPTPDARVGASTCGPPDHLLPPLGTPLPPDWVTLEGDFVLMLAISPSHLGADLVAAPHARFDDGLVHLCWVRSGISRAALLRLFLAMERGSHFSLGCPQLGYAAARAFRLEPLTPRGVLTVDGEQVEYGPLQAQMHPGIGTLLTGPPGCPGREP
The following applies: at 0.1 µM.

The target in assay [3] is T1, Sphingosine kinase 2 (Homo sapiens). As to conditions: at 1 µM.
Assay [4] addresses Casein kinase II subunit alpha (Homo sapiens) (UniProt P68400). The following applies: at 0.1 µM.
The target is the same in assay [5]. The following applies: at 1 µM.
Assay [6] addresses T2, Inhibitor of nuclear factor kappa-B kinase subunit alpha (Homo sapiens) (UniProt O15111).
T2 sequence (whole entry): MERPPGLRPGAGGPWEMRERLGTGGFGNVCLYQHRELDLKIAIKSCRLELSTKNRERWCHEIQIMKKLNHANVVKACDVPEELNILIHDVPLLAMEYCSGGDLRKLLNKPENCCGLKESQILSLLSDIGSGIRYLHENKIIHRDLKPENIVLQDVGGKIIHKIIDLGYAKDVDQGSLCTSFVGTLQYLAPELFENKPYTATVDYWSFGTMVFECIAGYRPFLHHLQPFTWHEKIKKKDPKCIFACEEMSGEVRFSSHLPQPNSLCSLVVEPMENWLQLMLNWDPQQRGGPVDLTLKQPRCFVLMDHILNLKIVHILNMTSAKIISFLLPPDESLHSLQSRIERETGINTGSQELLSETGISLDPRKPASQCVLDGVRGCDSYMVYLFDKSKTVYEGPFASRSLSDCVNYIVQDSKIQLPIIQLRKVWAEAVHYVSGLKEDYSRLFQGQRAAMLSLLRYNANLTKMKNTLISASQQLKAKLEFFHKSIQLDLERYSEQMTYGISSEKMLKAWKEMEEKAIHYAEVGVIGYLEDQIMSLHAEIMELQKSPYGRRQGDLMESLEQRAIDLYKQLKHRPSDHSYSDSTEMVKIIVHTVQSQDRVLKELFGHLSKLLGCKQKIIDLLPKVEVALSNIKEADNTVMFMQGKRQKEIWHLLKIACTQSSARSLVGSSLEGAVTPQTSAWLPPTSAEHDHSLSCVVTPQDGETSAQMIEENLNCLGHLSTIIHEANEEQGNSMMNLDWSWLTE
As to conditions: at 0.1 µM.

For assay [7], the target named is T2, Inhibitor of nuclear factor kappa-B kinase subunit alpha (Homo sapiens). The following applies: at 1 µM.
Assay [8] addresses T3, Inhibitor of nuclear factor kappa-B kinase subunit beta (Homo sapiens) (UniProt O14920).
T3 sequence (whole entry): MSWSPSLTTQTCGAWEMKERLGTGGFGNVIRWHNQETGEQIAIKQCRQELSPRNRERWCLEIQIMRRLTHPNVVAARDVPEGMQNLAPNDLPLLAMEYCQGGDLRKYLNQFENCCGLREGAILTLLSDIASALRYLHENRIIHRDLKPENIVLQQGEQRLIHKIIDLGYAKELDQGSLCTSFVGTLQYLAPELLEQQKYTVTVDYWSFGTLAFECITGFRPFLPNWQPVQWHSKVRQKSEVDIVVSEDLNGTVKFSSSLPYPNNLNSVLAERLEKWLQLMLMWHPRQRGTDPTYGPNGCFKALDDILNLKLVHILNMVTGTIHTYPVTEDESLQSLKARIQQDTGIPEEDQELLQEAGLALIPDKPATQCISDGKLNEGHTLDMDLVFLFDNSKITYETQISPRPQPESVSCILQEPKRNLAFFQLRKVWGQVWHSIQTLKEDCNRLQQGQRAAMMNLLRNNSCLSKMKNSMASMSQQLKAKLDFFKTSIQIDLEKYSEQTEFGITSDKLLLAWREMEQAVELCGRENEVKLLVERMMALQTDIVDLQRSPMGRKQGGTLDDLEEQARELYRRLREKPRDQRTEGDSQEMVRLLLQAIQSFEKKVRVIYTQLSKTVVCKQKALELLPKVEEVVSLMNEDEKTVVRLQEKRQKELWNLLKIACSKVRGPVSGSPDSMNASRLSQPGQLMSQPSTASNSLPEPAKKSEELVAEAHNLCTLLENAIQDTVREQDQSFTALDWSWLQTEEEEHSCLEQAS
The following applies: at 0.1 µM.

In assay [9] the target is T3, Inhibitor of nuclear factor kappa-B kinase subunit beta (Homo sapiens). As to conditions: at 1 µM.
For assay [10], the target named is T4, Inhibitor of nuclear factor kappa-B kinase subunit epsilon (Homo sapiens) (UniProt Q14164).
T4 sequence (whole entry): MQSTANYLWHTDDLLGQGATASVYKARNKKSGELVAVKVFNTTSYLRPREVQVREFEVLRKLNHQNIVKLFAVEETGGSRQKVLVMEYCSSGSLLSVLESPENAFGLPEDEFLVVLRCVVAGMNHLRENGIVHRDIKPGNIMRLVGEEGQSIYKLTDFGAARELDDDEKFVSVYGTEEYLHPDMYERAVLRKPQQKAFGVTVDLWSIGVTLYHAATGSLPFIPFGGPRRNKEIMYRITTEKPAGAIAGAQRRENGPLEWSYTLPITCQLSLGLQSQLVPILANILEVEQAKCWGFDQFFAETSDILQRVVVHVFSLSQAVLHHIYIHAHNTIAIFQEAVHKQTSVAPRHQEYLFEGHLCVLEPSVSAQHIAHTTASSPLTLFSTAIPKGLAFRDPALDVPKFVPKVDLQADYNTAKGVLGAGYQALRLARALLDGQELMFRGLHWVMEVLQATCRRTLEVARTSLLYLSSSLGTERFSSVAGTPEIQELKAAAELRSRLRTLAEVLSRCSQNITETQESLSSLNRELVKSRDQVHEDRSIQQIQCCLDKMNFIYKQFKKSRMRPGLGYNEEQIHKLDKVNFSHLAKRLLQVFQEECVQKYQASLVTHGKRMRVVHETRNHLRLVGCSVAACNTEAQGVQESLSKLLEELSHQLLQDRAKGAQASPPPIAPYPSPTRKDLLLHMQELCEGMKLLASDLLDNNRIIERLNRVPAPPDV
As to conditions: at 0.1 µM.

For assay [11], the target named is T4, Inhibitor of nuclear factor kappa-B kinase subunit epsilon (Homo sapiens). The following applies: at 1 µM.
For assay [12], the target named is T5, Serine/threonine-protein kinase Nek1 (Homo sapiens) (UniProt Q96PY6).
T5 sequence (whole entry): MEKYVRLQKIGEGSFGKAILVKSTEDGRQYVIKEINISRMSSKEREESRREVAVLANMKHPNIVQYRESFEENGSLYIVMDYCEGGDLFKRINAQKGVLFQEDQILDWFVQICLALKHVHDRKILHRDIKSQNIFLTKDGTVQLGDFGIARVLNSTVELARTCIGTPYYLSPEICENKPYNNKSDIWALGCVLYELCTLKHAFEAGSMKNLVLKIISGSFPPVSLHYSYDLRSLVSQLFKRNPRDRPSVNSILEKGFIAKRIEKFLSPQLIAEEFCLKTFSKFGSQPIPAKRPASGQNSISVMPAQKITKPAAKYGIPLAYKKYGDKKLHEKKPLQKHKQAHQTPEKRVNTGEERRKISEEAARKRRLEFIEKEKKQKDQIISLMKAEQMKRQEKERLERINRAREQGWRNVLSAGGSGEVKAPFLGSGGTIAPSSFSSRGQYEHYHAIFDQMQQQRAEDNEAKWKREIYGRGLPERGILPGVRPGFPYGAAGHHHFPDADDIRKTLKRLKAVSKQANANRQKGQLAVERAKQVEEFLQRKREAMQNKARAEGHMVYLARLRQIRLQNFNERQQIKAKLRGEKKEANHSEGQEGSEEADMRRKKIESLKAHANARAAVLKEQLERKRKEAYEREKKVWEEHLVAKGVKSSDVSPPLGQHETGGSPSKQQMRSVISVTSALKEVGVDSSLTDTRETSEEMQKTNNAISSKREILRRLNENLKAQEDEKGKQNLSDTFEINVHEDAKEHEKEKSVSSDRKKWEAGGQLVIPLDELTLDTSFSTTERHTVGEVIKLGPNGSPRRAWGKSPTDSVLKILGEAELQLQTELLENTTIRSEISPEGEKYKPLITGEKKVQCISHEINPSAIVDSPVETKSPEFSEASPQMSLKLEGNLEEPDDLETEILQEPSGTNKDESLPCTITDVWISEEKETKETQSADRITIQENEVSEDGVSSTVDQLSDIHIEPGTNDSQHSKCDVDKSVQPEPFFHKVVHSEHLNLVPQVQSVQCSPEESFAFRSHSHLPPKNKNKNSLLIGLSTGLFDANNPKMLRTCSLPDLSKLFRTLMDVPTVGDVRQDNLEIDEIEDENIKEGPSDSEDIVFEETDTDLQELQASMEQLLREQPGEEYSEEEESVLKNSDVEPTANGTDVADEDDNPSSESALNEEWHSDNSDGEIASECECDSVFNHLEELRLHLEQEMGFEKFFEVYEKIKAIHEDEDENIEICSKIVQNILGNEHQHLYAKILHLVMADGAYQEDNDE
As to conditions: at 0.1 µM.

Assay [13] concerns the target T5, Serine/threonine-protein kinase Nek1 (Homo sapiens). As to conditions: at 1 µM.
Assay [14] addresses T6, Serine/threonine-protein kinase Nek2 (Homo sapiens) (UniProt P51955).
T6 sequence (whole entry): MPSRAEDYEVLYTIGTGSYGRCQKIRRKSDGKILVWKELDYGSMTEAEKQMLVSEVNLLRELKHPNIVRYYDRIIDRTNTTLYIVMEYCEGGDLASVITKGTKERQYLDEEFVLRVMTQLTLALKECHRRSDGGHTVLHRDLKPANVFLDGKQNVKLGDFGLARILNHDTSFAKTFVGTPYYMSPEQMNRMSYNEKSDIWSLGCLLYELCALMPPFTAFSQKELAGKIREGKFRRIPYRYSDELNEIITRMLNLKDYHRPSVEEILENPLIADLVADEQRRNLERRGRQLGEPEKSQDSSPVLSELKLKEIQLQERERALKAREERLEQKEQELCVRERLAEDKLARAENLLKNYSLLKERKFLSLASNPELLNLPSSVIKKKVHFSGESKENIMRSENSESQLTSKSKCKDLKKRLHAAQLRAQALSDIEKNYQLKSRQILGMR
As to conditions: at 0.1 µM.

Assay [15] addresses T6, Serine/threonine-protein kinase Nek2 (Homo sapiens). As to conditions: at 1 µM.
Assay [16] addresses Serine/threonine-protein kinase Nek6 (Homo sapiens) (UniProt Q9HC98). As to conditions: at 0.1 µM.
For assay [17] the target is unchanged. As to conditions: at 1 µM.
The target in assay [18] is Serine/threonine-protein kinase Nek7 (Homo sapiens) (UniProt Q8TDX7). The following applies: at 0.1 µM.
Serine/threonine-protein kinase Nek7 (Homo sapiens), sequence (Q8TDX7 whole entry, looked up): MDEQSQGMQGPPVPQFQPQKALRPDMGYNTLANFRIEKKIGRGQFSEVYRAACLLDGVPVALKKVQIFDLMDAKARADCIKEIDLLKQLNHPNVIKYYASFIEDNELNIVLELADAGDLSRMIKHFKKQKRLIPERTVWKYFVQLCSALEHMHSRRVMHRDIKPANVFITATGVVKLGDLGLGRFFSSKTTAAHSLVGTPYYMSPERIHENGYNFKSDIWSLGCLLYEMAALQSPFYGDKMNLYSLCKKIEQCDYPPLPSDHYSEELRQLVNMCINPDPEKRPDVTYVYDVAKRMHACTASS
Assay [19] has the same target. As to conditions: at 1 µM.
For assay [20], the target named is T7, Serine/threonine-protein kinase Nek9 (Homo sapiens) (UniProt Q8TD19).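 Further: reported value is the mean percent inhibition of NEK9.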
T7 sequence (whole entry): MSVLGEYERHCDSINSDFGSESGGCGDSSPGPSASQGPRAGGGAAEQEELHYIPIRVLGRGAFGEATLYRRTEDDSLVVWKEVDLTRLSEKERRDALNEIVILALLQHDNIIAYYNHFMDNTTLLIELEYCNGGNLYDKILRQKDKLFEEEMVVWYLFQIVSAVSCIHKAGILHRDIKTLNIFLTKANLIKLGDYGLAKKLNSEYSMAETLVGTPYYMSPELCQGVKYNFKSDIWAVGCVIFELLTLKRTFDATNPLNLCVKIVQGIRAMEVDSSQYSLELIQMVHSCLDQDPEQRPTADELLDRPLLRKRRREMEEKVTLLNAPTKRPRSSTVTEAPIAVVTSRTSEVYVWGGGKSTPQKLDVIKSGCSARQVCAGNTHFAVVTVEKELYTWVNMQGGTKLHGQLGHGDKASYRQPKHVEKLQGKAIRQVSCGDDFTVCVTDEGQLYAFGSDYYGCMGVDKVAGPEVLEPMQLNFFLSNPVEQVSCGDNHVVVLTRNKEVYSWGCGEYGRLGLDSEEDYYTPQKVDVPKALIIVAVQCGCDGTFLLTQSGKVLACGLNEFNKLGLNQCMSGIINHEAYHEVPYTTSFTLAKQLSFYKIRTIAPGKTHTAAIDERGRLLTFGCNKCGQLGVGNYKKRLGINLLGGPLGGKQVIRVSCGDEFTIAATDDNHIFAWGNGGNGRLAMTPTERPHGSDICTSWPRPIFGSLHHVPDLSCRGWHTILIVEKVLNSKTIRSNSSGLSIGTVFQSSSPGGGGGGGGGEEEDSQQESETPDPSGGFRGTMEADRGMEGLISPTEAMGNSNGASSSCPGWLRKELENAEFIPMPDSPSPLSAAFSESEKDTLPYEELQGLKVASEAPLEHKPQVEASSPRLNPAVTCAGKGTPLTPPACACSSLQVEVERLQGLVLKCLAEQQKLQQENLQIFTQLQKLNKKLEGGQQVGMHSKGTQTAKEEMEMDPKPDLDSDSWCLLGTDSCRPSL
The following applies: at 0.1 µM.

Casein kinase II subunit alpha (Homo sapiens), sequence (P68400 whole entry, looked up): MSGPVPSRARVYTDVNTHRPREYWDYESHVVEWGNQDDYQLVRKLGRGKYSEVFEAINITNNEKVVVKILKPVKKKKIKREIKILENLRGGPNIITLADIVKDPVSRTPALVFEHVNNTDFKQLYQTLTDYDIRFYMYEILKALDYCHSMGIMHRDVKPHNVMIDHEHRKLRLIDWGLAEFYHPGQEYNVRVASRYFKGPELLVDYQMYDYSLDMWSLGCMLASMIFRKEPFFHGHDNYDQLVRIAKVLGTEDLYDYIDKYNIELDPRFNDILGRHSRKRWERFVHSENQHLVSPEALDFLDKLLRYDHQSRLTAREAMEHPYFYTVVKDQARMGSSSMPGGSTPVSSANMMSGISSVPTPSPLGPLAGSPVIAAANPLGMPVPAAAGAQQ
Serine/threonine-protein kinase Nek6 (Homo sapiens), sequence (Q9HC98 whole entry): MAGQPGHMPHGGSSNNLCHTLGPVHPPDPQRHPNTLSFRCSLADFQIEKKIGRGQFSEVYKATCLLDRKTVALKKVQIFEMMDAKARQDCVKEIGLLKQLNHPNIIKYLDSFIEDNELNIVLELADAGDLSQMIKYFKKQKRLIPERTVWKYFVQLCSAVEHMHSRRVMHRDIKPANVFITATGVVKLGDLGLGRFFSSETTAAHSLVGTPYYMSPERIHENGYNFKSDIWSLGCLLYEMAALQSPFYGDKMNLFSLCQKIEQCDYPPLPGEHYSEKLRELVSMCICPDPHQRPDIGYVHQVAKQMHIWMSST
Sphingosine kinase 1 (Homo sapiens), sequence (Q9NYA1 whole entry): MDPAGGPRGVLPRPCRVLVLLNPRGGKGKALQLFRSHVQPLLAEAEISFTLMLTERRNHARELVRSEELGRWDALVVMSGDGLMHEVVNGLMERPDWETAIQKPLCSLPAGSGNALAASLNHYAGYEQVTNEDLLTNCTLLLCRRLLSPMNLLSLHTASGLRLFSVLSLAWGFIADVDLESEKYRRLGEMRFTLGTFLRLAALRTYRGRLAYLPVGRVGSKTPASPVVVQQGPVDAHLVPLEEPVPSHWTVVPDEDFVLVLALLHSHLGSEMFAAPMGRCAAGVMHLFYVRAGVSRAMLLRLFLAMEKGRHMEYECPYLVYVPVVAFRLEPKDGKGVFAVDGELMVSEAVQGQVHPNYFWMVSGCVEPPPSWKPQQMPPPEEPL

With `CNC(=O)c1ncccc1Nc1nc(Nc2cc3c(cc2OC)CCCN3C(=O)CN(C)C)nc2[nH]ccc12`, the inhibition in assay [1] was -0.03%; in assay [2], -0.11%; in assay [3], -1.01%; in [4] it was 6.76%; in assay [5] it was 22.8%; in assay [6] it was 12.9%. For the same compound, the inhibition is 7.49% in assay [7]; 2.85% in [8]; -0.65% in assay [9]; 5.04% in [10]; 10.1% in assay [11]; 0.87% in [12]. Besides, the inhibition in assay [13] was 2.58%; in assay [14] it was 4.37%; in assay [15], 3.89%; in assay [16], 2.87%; in [17], -0.46%; in assay [18], 3.53%. Besides, the inhibition in assay [19] came to 7.42%; in assay [20], 5.86%.

As a reminder, the inhibition is the drop in the measured response relative to a control, in per cent.
